Assay [1] concerns the target Albumin (Bos taurus) (UniProt P02769). The experiment in a line: compounds binding labelled BSA control protein – biochemical, small-molecule microarray, Alexa647 label, 635/667 nm fluorescence, artefact control for SMM control protein annotation, profiling panel (AID 1118).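 Also: score merges 667 nm emission intensity and signal-to-noise per printed compound spot.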 Particulars: BSA-A647 binding, fluorescence 635 nm, higher = more signal.
Assay [2] can be described thus: probe aXIP binding to arrayed compounds – biochemical, NeuroSMM set, 635/667 nm fluorescence, primary screen (AID 1119).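 Also: probe is the protein aXip251-270 applied at 1 µg/mL to compound-printed slides; binding of probe to printed compounds measured as 667 nm fluorescence plus signal to noise.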 The settings on record: small-molecule microarray, higher = more signal, called active from +8 up or from −8 down.
Assay [3] in a line: probe aNOTCH3 binding on compound microarray – biochemical, small-molecule microarray, 635/667 nm fluorescence, primary screen (AID 1120).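 Also: probe is a biotin-tagged antibody raised against NOTCH3 rather than NOTCH3 protein; score merges spot fluorescence near 667 nm with spot signal to noise.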 Particulars: higher = more signal.
Assay [4] in a line: probe aNOTCH2 binding on compound microarray – biochemical, small-molecule microarray, 635/667 nm fluorescence, primary screen (AID 1121).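 Also: score merges feature fluorescence read at 667 nm with its signal to noise.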 Particulars: higher = more signal.
The target of assay [5] is Carbonic anhydrase 2 (Homo sapiens) (UniProt P00918). As to the kind of experiment: compounds binding carbonic anhydrase 2 – biochemical, small-molecule microarray, Alexa647-labelled CAII, profiling panel (AID 1122). The settings on record: CAII-A647 binding fluorescence, higher = more signal.
Assay [6] in a line: COS7 lysate on small-molecule microarray, probe aHis, 635 nm (AID 1123).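 Also: z-score combines 667nm fluorescence intensity with signal-to-noise per printed compound spot.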 Particulars: COS7 cell lysate, fluorescence, higher = more signal.
Assay [7] in a line: probe aLAP1 signal on lysate-treated microarray – cell lysate, small-molecule microarray, COS7 lysate, primary screen (AID 1124).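 Also: lysate comes from COS7 cells expressing LAP1 and is applied at 0.3 µg/mL; score merges spot fluorescence near 667 nm with signal-to-noise over triplicate slides.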 The settings on record: probe aLAP1, fluorescence, higher = more signal.
The test system of assay [8] is Sam68 (KHDRBS1). As to the kind of experiment: compounds binding KHDRBS1 protein – biochemical, small-molecule microarray, 635 nm fluorescence, primary screen (AID 1125).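 Also: score merges 667 nm channel intensity with signal to noise over triplicate slides.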 Particulars: higher = more signal.
Assay [9] deals with Chordin-like protein 2 (CHRDL2). As to the kind of experiment: compounds binding chordin-like 2 – biochemical, small-molecule microarray, 635 nm fluorescence, primary screen (AID 1126).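 Also: printed compound slides probed with Chrdl2 protein at 4 µg/mL for 1 h at 4 C; score merges 667 nm emission intensity with signal to noise over three replicate slides.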 The settings on record: fluorescence 635 nm, higher = more signal.
The target of assay [10] is Concanavalin-A (Canavalia ensiformis) (UniProt P02866). As to the kind of experiment: compounds binding concanavalin A lectin – biochemical, small-molecule microarray, Alexa647 label, 635 nm, artefact control for SMM control protein annotation, primary screen (AID 1127).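 Also: z combines 667 nm emission intensity with signal-to-noise across three replicate slides.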 The settings on record: ConA-A647 binding fluorescence, higher = more signal.
The nature of assay [11]: compounds binding Alexa647 anti-His antibody – biochemical, small-molecule microarray, 635 nm fluorescence, artefact control for SMM control protein annotation, primary screen (AID 1128).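 Also: score merges feature fluorescence with signal-to-noise for each printed compound spot.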 The settings on record: higher = more signal.
The subject of assay [12] is Human papillomavirus type 1a E7 protein (residues 1-88). The experiment in a line: HPV1a E7 small-molecule binders, primary screen, biochemical, small-molecule microarray, residues 1-88, 635 nm (AID 1129). Particulars: small-molecule microarray binding, fluorescence 635 nm; higher = more signal.
Assay [13] deals with Focal adhesion kinase 1 (Homo sapiens) (UniProt Q05397). The experiment in a line: PTK2 protein binding on printed compound slides – biochemical, small-molecule microarray, 635/667 nm fluorescence, BSA, DTT, primary screen (AID 1130).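 Also: composite of spot emission at 667 nm and signal to noise over triplicate slides.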 Particulars: 635 nm fluorescence, higher = more signal.
Assay [14] relates to Fibrinogen (Alexa647-labelled). As to the kind of experiment: Alexa647-fibrinogen binding to printed small molecules – biochemical, small-molecule microarray, 635/667 nm fluorescence, artefact control for SMM control-protein annotation, profiling panel (AID 1131).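 Also: z-score merges 667 nm fluorescence with per-spot signal-to-noise over triplicate slides.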 Particulars: fibrinogen-A647 binding fluorescence, higher = more signal.
The target in assay [15] is Follistatin (Homo sapiens) (UniProt P19883). The experiment in a line: FST protein binding to printed compounds – biochemical, small-molecule microarray, 635/667 nm fluorescence, primary screen (AID 1132). Particulars: 635 nm fluorescence, higher = more signal.
The target of assay [16] is Fibroblast growth factor 2 (Homo sapiens) (UniProt P09038). As to the kind of experiment: basic fibroblast growth factor binding to printed compounds – biochemical, small-molecule microarray, 635/667 nm fluorescence, primary screen (AID 1133). The settings on record: FGF2, fluorescence 635/667, higher = more signal.
Assay [17] is described as follows: JC-1 mitochondrial potential readout, lung cancer cells – cell-based, A549, JC-1 fluorescence, basal, 24 h, 100 nL, profiling panel (AID 1138).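 Also: A549 lung adenocarcinoma cells under basal conditions with no added stimulus; test concentration not given here.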 Particulars: higher = more signal.
Assay [18] has as its system Lefty1. As to the kind of experiment: Lefty1 protein binding to printed compounds – biochemical, small-molecule microarray, 635/667 nm fluorescence, primary screen (AID 1139). Particulars: fluorescence 635/667, higher = more signal.
The subject of assay [19] is wheat germ agglutinin (Triticum aestivum), Alexa647-labelled. The experiment in a line: Alexa647-WGA lectin binding to printed small molecules – biochemical, small-molecule microarray, 635/667 nm fluorescence, artefact control for SMM control-protein annotation, profiling panel (AID 1140).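 Also: score merges 667 nm feature emission with signal to noise over triplicate slides.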 The settings on record: WGA-A647 binding, 635 nm fluorescence, higher = more signal.

The target of assay [20] is Luciferin 4-monooxygenase (Photinus pyralis) (UniProt P08659). The experiment in a line: inhibition of purified Photinus pyralis luciferase – biochemical, luminescence, purified enzyme, 2006 set, primary screen (AID 1141).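 Also: cell-free assay with purified firefly luciferase at 100 ng per well in PBS; test concentration not given here.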 Particulars: purified firefly luciferase, SteadyGlo luminescence, 30 min; higher = more signal, called active from +8 up or from −8 down.

Molecules are shown by their SMILES. Active and inactive are the calls of the source.

Sequence of Luciferin 4-monooxygenase (Photinus pyralis) (P08659 whole entry, looked up): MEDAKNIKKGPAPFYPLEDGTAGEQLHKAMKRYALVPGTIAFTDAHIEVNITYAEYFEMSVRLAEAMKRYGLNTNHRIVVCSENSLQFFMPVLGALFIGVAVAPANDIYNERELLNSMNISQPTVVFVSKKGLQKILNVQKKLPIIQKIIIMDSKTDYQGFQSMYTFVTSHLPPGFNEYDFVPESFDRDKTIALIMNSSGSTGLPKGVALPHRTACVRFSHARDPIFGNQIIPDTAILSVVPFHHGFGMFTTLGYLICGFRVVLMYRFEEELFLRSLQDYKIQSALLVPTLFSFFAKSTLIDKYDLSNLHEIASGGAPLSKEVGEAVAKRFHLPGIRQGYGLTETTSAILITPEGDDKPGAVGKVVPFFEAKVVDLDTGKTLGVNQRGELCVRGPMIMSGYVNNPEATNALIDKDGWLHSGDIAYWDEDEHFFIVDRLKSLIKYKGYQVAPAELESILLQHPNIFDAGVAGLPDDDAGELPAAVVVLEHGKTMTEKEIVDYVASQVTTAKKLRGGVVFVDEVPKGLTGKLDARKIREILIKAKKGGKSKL
Sequence of Fibroblast growth factor 2 (Homo sapiens) (P09038 whole entry, looked up): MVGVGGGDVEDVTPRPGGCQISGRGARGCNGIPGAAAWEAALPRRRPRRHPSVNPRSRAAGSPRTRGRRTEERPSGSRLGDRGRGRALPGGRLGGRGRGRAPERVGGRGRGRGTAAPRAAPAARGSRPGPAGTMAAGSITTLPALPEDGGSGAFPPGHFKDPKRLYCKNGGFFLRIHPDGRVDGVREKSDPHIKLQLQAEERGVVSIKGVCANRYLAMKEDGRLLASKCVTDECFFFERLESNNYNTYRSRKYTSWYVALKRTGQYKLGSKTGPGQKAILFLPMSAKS
Sequence of Albumin (Bos taurus) (P02769 whole entry, looked up): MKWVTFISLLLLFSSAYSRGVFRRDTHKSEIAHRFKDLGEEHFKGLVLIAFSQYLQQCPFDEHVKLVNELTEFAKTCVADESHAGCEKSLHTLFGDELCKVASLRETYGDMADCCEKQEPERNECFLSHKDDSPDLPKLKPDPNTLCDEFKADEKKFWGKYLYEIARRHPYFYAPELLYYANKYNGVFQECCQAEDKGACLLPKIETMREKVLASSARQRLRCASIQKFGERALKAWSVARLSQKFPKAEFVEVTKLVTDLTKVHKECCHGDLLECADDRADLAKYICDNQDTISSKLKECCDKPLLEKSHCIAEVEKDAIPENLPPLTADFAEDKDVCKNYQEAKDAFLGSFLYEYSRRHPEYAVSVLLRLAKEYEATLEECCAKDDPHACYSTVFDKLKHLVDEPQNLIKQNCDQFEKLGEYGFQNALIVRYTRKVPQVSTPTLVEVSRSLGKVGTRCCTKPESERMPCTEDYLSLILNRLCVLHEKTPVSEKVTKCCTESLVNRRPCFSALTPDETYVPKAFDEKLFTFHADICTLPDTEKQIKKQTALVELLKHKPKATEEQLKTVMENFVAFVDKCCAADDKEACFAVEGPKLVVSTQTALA
Sequence of Concanavalin-A (Canavalia ensiformis) (P02866 whole entry, looked up): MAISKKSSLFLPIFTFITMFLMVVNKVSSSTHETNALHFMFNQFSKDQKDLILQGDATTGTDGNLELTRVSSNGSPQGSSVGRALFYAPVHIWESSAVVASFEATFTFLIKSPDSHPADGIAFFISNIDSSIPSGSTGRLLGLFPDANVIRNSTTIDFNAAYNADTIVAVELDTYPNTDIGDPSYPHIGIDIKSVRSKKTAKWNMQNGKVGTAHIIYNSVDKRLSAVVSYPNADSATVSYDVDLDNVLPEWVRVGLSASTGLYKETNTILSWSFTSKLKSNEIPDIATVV
Sequence of Focal adhesion kinase 1 (Homo sapiens) (Q05397 whole entry, looked up): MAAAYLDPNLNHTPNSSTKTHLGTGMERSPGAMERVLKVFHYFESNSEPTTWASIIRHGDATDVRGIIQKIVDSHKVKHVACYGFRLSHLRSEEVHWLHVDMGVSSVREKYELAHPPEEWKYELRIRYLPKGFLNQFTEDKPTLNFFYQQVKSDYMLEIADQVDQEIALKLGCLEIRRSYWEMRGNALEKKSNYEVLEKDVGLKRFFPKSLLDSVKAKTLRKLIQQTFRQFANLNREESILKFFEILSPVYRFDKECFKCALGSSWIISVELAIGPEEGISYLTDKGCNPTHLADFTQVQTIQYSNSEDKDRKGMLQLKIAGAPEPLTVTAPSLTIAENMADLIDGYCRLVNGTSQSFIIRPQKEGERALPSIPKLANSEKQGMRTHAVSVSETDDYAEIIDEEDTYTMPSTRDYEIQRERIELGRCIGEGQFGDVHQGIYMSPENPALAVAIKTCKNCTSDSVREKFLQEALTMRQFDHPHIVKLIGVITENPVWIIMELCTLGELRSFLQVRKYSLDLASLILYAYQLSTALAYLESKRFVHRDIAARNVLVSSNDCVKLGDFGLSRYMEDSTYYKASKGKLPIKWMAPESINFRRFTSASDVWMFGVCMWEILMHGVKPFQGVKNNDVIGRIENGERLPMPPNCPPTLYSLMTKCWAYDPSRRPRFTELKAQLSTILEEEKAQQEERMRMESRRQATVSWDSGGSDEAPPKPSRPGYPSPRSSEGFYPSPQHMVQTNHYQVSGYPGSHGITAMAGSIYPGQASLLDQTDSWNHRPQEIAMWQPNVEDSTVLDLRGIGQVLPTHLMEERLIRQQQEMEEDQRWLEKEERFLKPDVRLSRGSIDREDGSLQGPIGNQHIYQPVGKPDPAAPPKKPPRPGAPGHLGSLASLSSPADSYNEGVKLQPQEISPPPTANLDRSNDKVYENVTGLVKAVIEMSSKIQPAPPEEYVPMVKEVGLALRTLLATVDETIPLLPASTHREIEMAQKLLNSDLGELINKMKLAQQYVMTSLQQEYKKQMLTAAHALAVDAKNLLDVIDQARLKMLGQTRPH
Sequence of Follistatin (Homo sapiens) (P19883 whole entry, looked up): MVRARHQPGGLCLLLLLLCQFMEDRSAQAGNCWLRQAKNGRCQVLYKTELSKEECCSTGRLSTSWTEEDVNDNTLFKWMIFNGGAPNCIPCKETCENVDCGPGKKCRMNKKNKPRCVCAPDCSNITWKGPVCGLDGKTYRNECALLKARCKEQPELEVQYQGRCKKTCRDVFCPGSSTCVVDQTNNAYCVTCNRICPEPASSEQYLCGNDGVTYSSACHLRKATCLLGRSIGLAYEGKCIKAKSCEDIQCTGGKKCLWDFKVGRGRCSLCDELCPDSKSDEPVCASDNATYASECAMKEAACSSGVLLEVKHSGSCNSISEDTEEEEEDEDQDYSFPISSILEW

Regarding `C=C[C@H](C)[C@H](O)c1ccc(OCCO)cc1`, the composite z-score in assay [1] is -0.529; in [3], -0.502; in assay [4] it was -0.185; in assay [5], 0.264; in assay [6], -1.09; in assay [7], -0.177. Besides, the composite z-score in assay [8] is -1.74; in assay [9] it was -2.23; in [10], -0.802; in [11], -0.151; in assay [12], -1.55; in assay [13] it was 0.151. Further, the composite z-score is -2.74 in assay [14]; -0.74 in [15]; -1.2 in assay [16]; -0.91 in [18]; -0.89 in assay [19]. In addition, the composite Z-score in [2] is -0.254 (inactive). For the same compound, the z-score in assay [17] is 0.145; in [20], -24.9 (active).

For `O=C1C2C=CC(C(O)CCc3ccccc3)N(Nc3ccccc3)C2C(=O)N1c1ccccc1` (stereo not given), the composite z-score stood at 0.861 in [1]; 0.185 in assay [3]; 0.0278 in [4]; 0.65 in [5]; 2.82 in assay [6]; 0.899 in assay [7]. Also, the composite z-score in assay [8] is 1.3; in assay [9], -0.788; in assay [10], 1.2; in assay [11] it was 1.89; in assay [12] it was 1.23; in assay [13], 0.477. Moreover, the composite z-score in assay [14] was 0.889; in [15], 0.471; in assay [16] it was -0.464; in [18] it was 0.38; in assay [19], 1.44. In addition, the composite Z-score in assay [2] was -0.107 (inactive). Besides, the values for the z-score in assay [17] and in [20] were -0.411 and -0.0874 (inactive), respectively.

Take `COCCOC(=O)N1C(=O)[C@@]2(c3cc(C#CCCO)ccc31)[C@H](c1ccc(O)cc1)N1[C@H](c3ccccc3)[C@H](c3ccccc3)OC(=O)[C@H]1[C@@H]2C(=O)N1CCCCCCC1`: the composite z-score in assay [1] amounted to 0.0837; in [3], 0.489; in assay [4] it was 0.0931; in [5], 0.431; in [6] it was 0.666; in assay [7] it was 0.642. Besides, the composite z-score in [8] was found to be 1.3; in assay [9], 0.755; in assay [10] it was 1.1; in [11] it was 2.4; in assay [12], 1; in assay [13] it was 0.855. In addition, the composite z-score in assay [14] was 0.771; in assay [15], 1.43; in assay [16], 1.6; in assay [18] it was 1.21; in assay [19], 1.06. Moreover, the composite Z-score in [2] is 1.11 (inactive). The z-score in [17] was -0.183; in [20], -0.179 (inactive).

For the compound `O=C(NCCN1CCOCC1)[C@@H]1c2ccccc2C(=O)N(Cc2cc(F)cc(C(F)(F)F)c2)[C@H]1c1ccc(CO)cc1`, the composite z-score was -0.265 in [1]; 0.49 in [3]; -0.222 in assay [4]; 0.724 in assay [5]; 2.53 in [6]; -0.062 in [7]. For the same compound, the composite z-score was 0.463 in assay [8]; -1.55 in [9]; -0.287 in assay [10]; 0.195 in [11]; 0.0794 in assay [12]; 0.205 in assay [13]. For the same compound, the composite z-score in [14] is -0.732; in assay [15], 0.687; in assay [16] it was -0.77; in assay [18] it was 0.314; in assay [19], -0.254. The composite Z-score in [2] is -0.543 (inactive). The z-score is 2.17 in [17] and -0.183 (inactive) in assay [20].

Turning to `CC(C)NC(=O)[C@@H]1c2ccccc2C(=O)N(C2CCCCC2)[C@H]1c1ccc(CO)cc1`, the composite z-score was -0.338 in assay [1]; -0.0731 in [3]; -0.0326 in assay [4]; 0.336 in assay [5]; 1.47 in assay [6]; -0.0044 in [7]. Further, the composite z-score in assay [8] was 0.77; in [9] it was -0.329; in assay [10], 0.661; in [11] it was 2.71; in assay [12] it was 1.15; in assay [13], 0.517. Besides, the composite z-score in assay [14] was 0.137; in [15], 0.449; in assay [16] it was 0.525; in assay [18], -0.161; in assay [19], 0.577. Besides, the composite Z-score in [2] is -0.101 (inactive). The figures for the z-score in assay [17] and in assay [20] were 0.483 and 0.202 (inactive), respectively.

In the case of `COC(=O)[C@@]1(Cc2ccc(F)cc2)[C@H]2c3cc(C(=O)N(C)C)n(CCc4c[nH]c5ccc(OC)cc45)c3C[C@H]2CN1C(=O)c1ccccc1`, the composite z-score in assay [1] stood at 0.655; in assay [3], 0.351; in assay [4], 0.317; in [5], 0.617; in assay [6] it was 2.74; in [7], 0.606. For the same compound, the composite z-score is 1.1 in [8]; -0.705 in assay [9]; -0.203 in [10]; -0.0359 in assay [11]; 1.25 in [12]; 0.827 in assay [13]. For the same compound, the composite z-score in assay [14] is 1.04; in [15], -0.49; in [16], -1.09; in [18], -1.41; in [19] it was 1.37. For the same compound, the composite Z-score in [2] is 0.0904 (inactive). The z-score in assay [17] was -1.79; in assay [20], 0.158 (inactive).

Values taken from PubChem BioAssay.
